This is a sample that favours compounds with a hit; in the whole collection about 3.5% have one here.
GPR151 ag = activators of human GPR151; AID 1508602; activation, % at 11.2 µM; 650,000 tested, 1% active; Q8TDV0; PathHunter beta-arrestin GPR151 cells, luminescence; in the data active means activation above about 4.9%;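 further: 0% = median of compound wells and 100% = cells with positive control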
MITF inh = human MITF inhibition, primary screen; O75030; AlphaScreen MITF homodimerization, bead proximity signal; inhibition, % at 2.6 µM; 650,000 tested, 0.91% active; AID 1259374; in the data active means inhibition above about 50%;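 further: 0% = vehicle wells with protein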
FBW7 act = activators of human E3 ligase FBW7; normalized activity (activation), % at 26.1 µM; 650,000 tested, 0.13% active; AlphaScreen FBW7–phospho-cyclin E peptide binding, activator screen; AID 1259310; in the data active means normalized activity above about 1.9%;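 further: purified mutant Fbw7 with reduced substrate affinity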
Target sequence (Q969H0 whole entry, looked up): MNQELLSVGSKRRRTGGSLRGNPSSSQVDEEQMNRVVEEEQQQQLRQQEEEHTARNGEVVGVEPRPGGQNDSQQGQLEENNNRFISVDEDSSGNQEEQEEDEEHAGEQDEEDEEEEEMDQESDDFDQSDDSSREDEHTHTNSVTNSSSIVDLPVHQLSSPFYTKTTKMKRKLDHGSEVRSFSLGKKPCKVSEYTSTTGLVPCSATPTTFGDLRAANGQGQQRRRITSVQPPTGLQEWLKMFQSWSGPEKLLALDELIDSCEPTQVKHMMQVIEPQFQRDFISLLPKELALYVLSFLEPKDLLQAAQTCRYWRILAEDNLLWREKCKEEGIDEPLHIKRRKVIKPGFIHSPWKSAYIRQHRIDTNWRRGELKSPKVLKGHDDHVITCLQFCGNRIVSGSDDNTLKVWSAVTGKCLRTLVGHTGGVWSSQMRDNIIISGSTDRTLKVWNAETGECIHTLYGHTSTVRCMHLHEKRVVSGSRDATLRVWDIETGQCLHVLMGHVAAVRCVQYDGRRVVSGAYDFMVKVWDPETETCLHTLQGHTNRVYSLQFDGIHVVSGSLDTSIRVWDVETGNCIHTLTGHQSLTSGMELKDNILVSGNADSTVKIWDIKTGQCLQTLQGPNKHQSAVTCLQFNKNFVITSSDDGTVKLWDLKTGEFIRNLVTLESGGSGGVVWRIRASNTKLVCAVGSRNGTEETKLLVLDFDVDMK
TEAD-YAP block = TEAD-YAP interaction inhibition; HEK-TIYL cells, TEAD-Gal4/YAP UAS-luciferase luminescence; inhibition, % at 9.12 µM; 640,000 tested, 1.4% active; in the data active means inhibition above about 32%;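 further: 0% = median of test compound wells and 100% = reference inhibitor wells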
GPR151 confirm = confirmation of human GPR151 activators | GPR151 PathHunter beta-arrestin cells, luminescence, 90 min; % of EA-reagent control over plate median | shares compounds with GPR151 ag | 6,700 tested, under 10 active | activation, % at 11.2 µM | AID 1508609;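 active means mean percent activation across replicates above the confirmation screen cutoff of 4.91%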
GPR119 ag = GPR119 activation, counter-screen for GPR151 activators; shares compounds with GPR151 ag; GPR119 PathHunter beta-arrestin cells, luminescence, 90 min; 0 = compound-well median, 100 = enzyme-acceptor control; activation, % at 11.2 µM; 6,700 tested, 0.3% active;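 active means mean percent activation in the counterscreen above 29.09%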;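 further: counterscreen on off-target GPR119 to flag nonselective hits from the GPR151 activator screen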
* marks the source's active call; other numbers are inactive results; . = no result shown.

SMILES	GPR151 ag	MITF inh	FBW7 act	TEAD-YAP block	GPR151 confirm	GPR119 ag
O=C(NCc1cccnc1)/C(=C/c1ccc(-c2cccc([N+](=O)[O-])c2)o1)S(=O)(=O)c1ccccc1	-1	7	0	14	.	.
O=[N+]([O-])c1ccc(CSC2=NCCN2S(=O)(=O)c2ccc([N+](=O)[O-])cc2)cc1	2	3	0	4	.	.
COc1cccc2sc(N(CC3CCCO3)C(=O)c3cc(Cl)sc3Cl)nc12 (configuration not stated)	1	-5	0	-12	.	.
Cn1c(=O)c2c(nc(NCCOCCO)n2Cc2ccc(Cl)c(Cl)c2)n(C)c1=O	5.2*	-3	0	-10	1	6
COC(=O)c1ccc(/C=C(\C#N)C(=O)NCCc2ccccc2)cc1	0	18	0	0	.	.
CN1CCN(C(=O)c2ccc(-c3ccc4c(c3)OCO4)nc2NCc2cccnc2)CC1	1	4	0	11	.	.
CCC[C@@H]1NC(=O)[C@@H]2C[C@H](NCc3cc(C)ccc3F)CN2C1=O	9.4*	-2	0	-7	2	11
O=c1[nH]c(Cc2ccccc2)nc2c1C1(CCCCC1)Cc1ccccc1-2	5.1*	-18	0	-7	1	14
CC(C)(C)c1ccc(/C=N/Nc2ccc(S(N)(=O)=O)cc2[N+](=O)[O-])cc1	5.0*	4	0	3	1	-13
Cc1cnc(Nc2ccc(C(F)(F)F)cc2)nc1Nc1ccc2c(c1)OCO2	1	18	0	-9	.	.
O=C(CC1Sc2ccccc2NC1=O)Nc1ccc(Br)cc1 (configuration not stated)	1	3	0	7	.	.
c1ccc(N2CCCCC2)c(Nc2nc3ccccc3n3nnnc23)c1	6.0*	-3	0	8	0	-1
O=C(/C=C/c1ccco1)Nc1ccc(S(=O)(=O)N2CCCCC2)cc1	13*	-13	0	5	-1	-8
COc1cc(/C=N/NC(=O)c2cncc(Br)c2)cc(Br)c1O	-1	7	0	-4	.	.
C/C(=N\Nc1ccccc1)c1no[n+]([O-])c1C	6.1*	0	0	-6	-1	-7
O=C(NCC(c1ccc(F)cc1)N1CCOCC1)c1n[nH]c(=O)c2ccccc12 (configuration not stated)	3	-1	0	4	.	.
O=C(CCN1CCN(C(c2ccccc2)c2ccccc2)CC1)NNC(=O)c1cnccn1	1	2	0	16	.	.
CC(=O)N1CCC2(CC1)OCc1cc(-c3ccc4c(c3)CCO4)ccc1O2	1	-18	0	-11	.	.
CC(C)n1c(Nc2ccc3ncccc3c2)nc2c(NCCN3CCOCC3)ncnc21	6.4*	14	0	-4	0	0
CC(=O)Oc1ccc(C(=O)c2ccccc2)c(OC(C)=O)c1	5.6*	11	0	10	0	-1
Cn1c(=O)[nH]c(=O)c2c1nc(NCc1ccccc1)n2Cc1ccc(Cl)cc1	6.7*	0	0	0	1	-3
O=C(NNC(=O)c1ccccc1F)c1ccc(Cl)nc1	4.9*	8	0	-15	0	0
Cc1ccc(CCNC(=O)CN2CCN(Cc3cccc(C)c3)C2=O)cc1	5.5*	-4	0	8	0	-12
Cc1ccc(NC(=O)c2cc(S(=O)(=O)N3CCCCCC3)ccc2F)cc1Cl	6.2*	-7	0	-12	1	-10
Cc1oc(C)c(C(=O)O)c1CSc1ccccc1C(=O)O	1	5	0	3	.	.
SMILES	GPR151 ag	MITF inh	FBW7 act	TEAD-YAP block	GPR151 confirm	GPR119 ag
CC1CN(CCOc2ccc(Cl)cc2Br)CC(C)O1 (configuration not stated)	0	39	0	0	.	.
O=C(Cc1ccccc1)Nc1cccc(C(=O)OCC(=O)c2ccc([N+](=O)[O-])cc2)c1	-1	-7	0	-15	.	.
O=C1C(c2ccc(F)cc2)N(C2CCCCC2)C(=O)CN1C1CCCCCC1 (configuration not stated)	8.6*	6	1	11	3	9
O=C(NC(=S)NCc1ccco1)c1cc([N+](=O)[O-])ccc1N1CCOCC1	7.4*	3	0	3	0	-2
O=C(/C=C/c1cccc([N+](=O)[O-])c1)/C=C/c1ccco1	1	7	0	-1	.	.
O=C1/C(=C\c2ccc(-c3ccc(Cl)cc3)o2)Sc2ccccc21	8.4*	10	0	-9	0	0
O=C1CCC(C(=O)Nc2cc(F)cc(F)c2)=NN1	6.4*	-3	0	9	1	6
COc1ccccc1CNC(=O)c1oc2ccc3c(c2c1C)C(=O)CC(C)(C)O3	0	-10	0	-28	.	.
Cc1ccc(C(=O)Nc2ccccc2NC(=O)c2ccc(C)o2)o1	0	-2	0	5	.	.
CN(C)CCNC(=O)CCCOc1cc(=O)n(C)c2ccccc12	1	-8	0	5	.	.
COc1ccccc1OCc1nnc(SCCN2CCOCC2)o1	5.9*	-2	0	7	1	7
COc1cc(CN2CCN(Cc3cccc(OC)c3OC)CC2)cc(OC)c1	0	27	-1	2	.	.
Cc1cc(N2C(=O)C3C4CC(c5ccccc5)C(C4)C3C2=O)no1 (configuration not stated)	11*	-1	0	1	1	-4
O=C(NCC1CCCN(C2CCSCC2)C1)C1(c2ccc(Cl)cc2)CC1 (configuration not stated)	-1	9	0	4	.	.
CC(=O)Oc1cccc(/C=C2\N=C(c3ccc(-c4ccccc4)cc3)OC2=O)c1	0	-3	0	-5	.	.
[Zn+2].c1ccc2c(c1)-c1nc-2nc2[n-]c(nc3nc(nc4[n-]c(n1)c1ccccc41)-c1ccccc1-3)c1ccccc21	11*	2	1	9	0	-3
COCCCNCCOCCOc1ccc(C)cc1[N+](=O)[O-]	0	30	0	6	.	.
COc1ccc2nc(NCCNC(=O)c3cc(OC)c(OC)c(OC)c3)c(C#N)cc2c1	-1	15	1	-1	.	.
CNS(=O)(=O)c1cccc(C(=O)OCc2cc(C(C)=O)ccc2OC)c1	5.0*	-2	0	-9	0	3
COCC(=O)NNC(=O)C(C)Oc1ccc(Cl)cc1Cl (configuration not stated)	5.0*	-2	0	10	0	8
Cc1cc(Nc2ccccc2)nc(-c2ccc(C(N)=O)cc2)n1	-2	-5	0	-52	.	.
COc1ccc(-c2[nH]nc3c2C(c2cccc(Cl)c2Cl)C(C#N)=C(N)O3)cc1OC (configuration not stated)	0	2	0	5	.	.
